# A selection: hits, their analogues and other compounds. The true share with any hit is near 32%.
# CYP2C9 inhib = blocks human cytochrome P450 2C9; CYP2C9 Supersomes, luciferin-H conversion, luminescence; inhibition, % at 5 µM; hit rate 20% among 96,000;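 active = blocking of liver enzyme CYP2C9 beyond about 50% at 5 µM, limit read from the data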
# CYP2C19 activ = activators of human cytochrome P450 2C19; P33261; activation factor at 5 µM; AID 1025; recombinant CYP2C19, luciferin-H EGE luminescence; hits give high values; 0 = fully inhibited enzyme, 1 = untreated enzyme; 96,000 tested, under 10 active;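 active = activation factor of at least 2 at 5 µM in the primary screen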;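 also: 0 = wells with 2.5 mM tranylcypromine and 1 = vehicle-only wells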
# Target sequence (P33261 whole entry, looked up): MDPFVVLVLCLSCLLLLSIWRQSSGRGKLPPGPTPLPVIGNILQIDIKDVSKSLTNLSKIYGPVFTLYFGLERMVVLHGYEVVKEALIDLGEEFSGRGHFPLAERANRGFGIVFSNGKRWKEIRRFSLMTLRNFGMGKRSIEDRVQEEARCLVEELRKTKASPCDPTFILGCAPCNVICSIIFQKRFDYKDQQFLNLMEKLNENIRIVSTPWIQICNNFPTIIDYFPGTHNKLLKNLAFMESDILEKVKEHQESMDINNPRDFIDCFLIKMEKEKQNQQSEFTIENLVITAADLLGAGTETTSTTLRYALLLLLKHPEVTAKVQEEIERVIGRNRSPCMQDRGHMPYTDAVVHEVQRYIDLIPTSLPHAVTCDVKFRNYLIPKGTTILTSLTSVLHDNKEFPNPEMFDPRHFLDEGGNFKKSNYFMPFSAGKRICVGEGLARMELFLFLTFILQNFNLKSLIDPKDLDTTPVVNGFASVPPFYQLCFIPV
# PostGolgi ctrl = growth of the yeast control strain, post-Golgi counter-screen; AID 738; inhibition, % at 10 µM; efflux-deficient yeast background strain, growth absorbance A615, 16 h; hit rate 5% among 98,000
# CYP2C19 inhib = human CYP2C19 inhibition; P33261; CYP2C19 Supersomes, luciferin-H EGE luminescence, 30 min; inhibition, % at 5 µM; hit rate 21% among 96,000; AID 778;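 active = CYP2C19 inhibition above a set limit at 5 µM in the primary screen, cut at about 50% in these data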;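 also: plate controls were negative control wells for no effect and 2.5 mM tranylcypromine positive control for full effect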
# CYP2C9 act = increases human cytochrome P450 2C9 activity | recombinant CYP2C9, luciferin-H conversion, luminescence; hits give high values; factor 1 = untreated enzyme, 0 = blocked | activation factor at 5 µM | hit rate 1.4% among 96,000 | AID 1024;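 active = activation factor of 2 or more for CYP2C9 at a 5 µM dose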;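 also: 0 = sulfaphenazole-blocked wells and 1 = vehicle-only wells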
# PostGolgi yeast = growth inhibition of a yeast mutant, post-Golgi transport screen. post-Golgi transport phenotypic cell assay. inhibition, % at 10 µM. hit rate 0.9% among 98,000;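 also: yeast cells grown in 1536-well plates; yeast grown about 18 h at 30C before absorbance read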
# Active calls of the source: *; . = not tested or not shown. Rule as the data show it, unless noted: active = inhibition above about 30%; inactive = the rest.
SMILES,CYP2C9 inhib,CYP2C19 activ,PostGolgi ctrl,CYP2C19 inhib,CYP2C9 act,PostGolgi yeast
C=CCN1C(=O)/C(=C2/Sc3ccccc3N2C)SC1=Nc1c(C)n[nH]c1C,24.9,0.9,11.9,12.2,0.8,19.4
C=CCS/C(=N\n1cnc2ccccc2c1=O)N(CC)CC,63.4*,0,12.6,95.5*,0.4,-6.0
CC(Oc1ccccc1)C(=O)NC1CC(C)(C)NC(C)(C)C1 (configuration not stated),-6.0,1.1,0.6,-11.1,1.1,8.1
Cc1ccc(NC(=O)/C(=C\C=C\c2ccccc2)NC(=O)c2ccccc2)cc1,67.7*,0.5,8.5,46.5,0.3,-3.1
CCC(C)[C@H](NC(=O)NCc1cccs1)C(=O)O (some centres not stated),2.0,1,-0.5,-0.4,1,-1.2
C=CCSc1nc(C)cc(/C=C\c2ccccc2)c1C#N,-116.7,0.9,9.6,7.1,2.2*,14.6
Cc1ccc(CNC(=O)c2ccc(Cn3nc(C)c(Cl)c3C)o2)cc1,44.6,0.2,100.5*,77.9*,0.6,104.3*
CCn1c(SCC(=O)Nc2ccc(N(C)C)cc2)nnc1-c1cccc(C)c1,86.2*,0.3,25.4,72.8*,0.1,4.0
CC1CCCCN1C(=O)CN1C(=O)CN(C)C(=O)c2ccccc21 (configuration not stated),12.6,0.8,-9.0,17.0,0.9,-4.2
Cc1nc2cc(C(F)(F)F)ccc2n1C1CCN(CC(=O)NC(C)(C)C)CC1,12.4,0.7,4.0,32.8,0.9,14.3
Nc1c(S(=O)(=O)c2cccc(Cl)c2)c2nc3ccccc3nc2n1/N=C/c1ccc(O)c(O)c1,7.8,1.1,-4.2,-13.2,0.9,6.0
O=C(NCc1cccc(C(F)(F)F)c1)C1CCCN(c2ncccn2)C1 (configuration not stated),1.5,0.5,9.0,46.3,1,3.9
CCCC1C(c2ccco2)NC(c2ccco2)CC1(C)O (configuration not stated),0.2,1,0.1,-1.5,1,-4.4
CCC(Oc1ccccc1)C(=O)Nc1ccc(-c2nnc(-c3ccco3)o2)cc1 (configuration not stated),97.4*,0.1,-0.4,90.4*,0,-8.8
CC1CCCC(C)N1C(=O)c1cc(-c2cccs2)on1 (configuration not stated),.,.,12.8,.,.,3.9
COc1ccc(-c2nn(C)c3sc(C(=O)NCc4ccco4)cc23)cc1OC,2.1,1.1,-5.2,-6.6,1,4.8
CCC(C)NC(=O)CCNS(=O)(=O)c1ccc(Br)cc1 (configuration not stated),-116.4,0.5,-2.5,49.0,2.2*,3.1
O=C(OCc1c(Cl)cccc1Cl)c1ccccn1,-14.2,0.9,9.6,5.1,1.1,-1.9
COC(=O)c1[nH]c2ccc(C)cc2c1NC(=O)Oc1ccccc1,2.0,0.8,0.4,18.2,1,16.0
C=CCSc1nc(C)c(CC(=O)OCC(C)C)c(=O)[nH]1,30.5,0.5,-0.8,47.4,0.7,-3.9
CC1(C)C(C#N)=C(N)OC2=C1C(=O)CCC2,40.4,0.3,1.1,67.9*,0.6,-3.0
O=C(COC(=O)c1ccccn1)NC1CCCCC1,77.1*,0.7,1.3,28.0,0.2,-1.2
N#CC1=C(N)Oc2ccccc2C12C(=O)Nc1n[nH]c(-c3ccccc3)c12 (configuration not stated),54.2*,1.2,14.8,-23.2,0.5,1.5
C=CCOC(=O)CSCC(NC(=O)OC(C)(C)C)C(=O)OCC (configuration not stated),45.4,0.4,4.6,58.1*,0.5,7.9
COc1ccccc1Nc1nc(-c2sc(NC(=O)C(C)(C)C)nc2C)cs1,40.2,0.9,3.4,11.6,0.6,-5.2
COC(=O)C1CC(=O)N(CCc2c[nH]c3ccccc23)C1 (configuration not stated),34.1,0,6.1,96.7*,0.7,19.8
COc1ccc(CNC(=O)c2ccc(=O)oc2)cc1OC,23.3,0.6,4.3,38.8,0.8,-4.0

# Assay outcomes deposited in PubChem BioAssay by several laboratories.
